# Test results as given in PubChem BioAssay (EPA / NIEHS).
# Calls of active or inactive are those of the source. Rule for the calls: active = hit-call score of the fitted dose curve at least 0.9, where 1 is the maximum; inactive = score below 0.9.
# Read-out: Urokinase-type plasminogen activator receptor (uPAR), PLAUR (gene 5329)
# Experiment: BSK_BE3C_uPAR: BioMAP Diversity Plus: BE3C Assay for Urokinase-type plasminogen activator receptor (uPAR) Biomarker Activity (AID 2283039);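 for outcome: cells exposed to compound for one day before measurement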
# Details: primary human bronchial epithelial cells; actives raise or lower the signal
# Experimental: BSK_BE3C is a cell-based, multiplexed-readout assay that uses bronchial epithelial cell, a human lung primary cell, with measurements taken at 24 hours after chemical dosing in a 96-well plate.BSK_BE3CAR is an assay component measured in the BSK_BE3C assay. It measures uPAR antibody related to regulation of gene expression using ELISA technology.Data from the assay component BSK_BE3CAR was analyzed into 1 assay endpoint. This assay endpoint, BSK_BE3CAR, was analyzed with bidirectional fitting relative to DMSO as the negative control and baseline of activity. Using a type of binding reporter, gain or loss-of-signal activity can be used to understand changes in the signaling as they relate to the gene PLAUR. Furthermore, this assay endpoint can be referred to as a primary readout, because this assay has produced multiple assay endpoints where this one serves a signaling function. To generalize the intended target to other relatable targets, this assay endpoint is annotated to the cytokine intended target family, where the subfamily is plasmogen activator.
# The levels of cell surface (or secreted, indicated by the prefix "s") biomarker endpoints were measured by ELISA. Overt cytotoxicity to cells in confluent adherent cultures (all systems other than the BT system) was assessed by measuring total protein levels using sulforhodamine B (SRB) staining in parallel cultures at the time of biomarker measurements, indicated as SRB endpoints. For proliferation assays for adherent cell types, individual cell types are cultured at sub-confluence and relative cell numbers quantified by SRB staining at time points optimized for each system (48 h: 3C and CASM3C systems; 72 h: BT and HDF3CGF systems; 96 h: SAg system). SRB was performed by staining cells with 0.1% SRB after fixation with 10% TCA and reading wells at 560 nm.Viability and proliferation of PBMC (T cells) was quantified by Alamar Blue reduction for the SAg and BT systems. For PBMC viability (referred to as PBMC Cytotoxicity within the assay endpoint names), cells were plated (75,000/well in a 96-well plate) and then chemical samples added for 1 h before addition of activators, SEB and TSST-1 (20 ng/mL final concentration each). Cells were incubated for 90 h. Then, Alamar Blue (20 uL/well) (Invitrogen, Cat DAL1100) was added for 6 h, and the plates were read with a fluorescence microplate reader at 546/580 nm (excitation/emission). For PBMC proliferation, cells were plated and activated as above but incubated for only 16 h prior to addition of Alamar Blue. Plates were read after 6 h.
SMILES,outcome,AC50
CCCSP(=O)(OCC)SCCC,inactive,
CCCOc1nn(C(=O)NS(=O)(=O)c2ccccc2C(=O)OC)c(=O)n1C,,1.32 µM (active)
CCc1cccc(CC)c1N(COC)C(=O)CCl,inactive,
Cc1nn(-c2cc(NS(C)(=O)=O)c(Cl)cc2Cl)c(=O)n1C(F)F,inactive,
FC(F)C(F)(F)OCC(Cn1cncn1)c1ccc(Cl)cc1Cl (stereo not given),inactive,
CCCCN(CC)c1c([N+](=O)[O-])cc(C(F)(F)F)cc1[N+](=O)[O-],inactive,
C#CCC1=C(C)C(OC(=O)C2C(C=C(C)C)C2(C)C)CC1=O (stereo not given),inactive,
CCCCSP(=O)(SCCCC)SCCCC,inactive,
CSC1=N[C@@](C)(c2ccccc2)C(=O)N1Nc1ccccc1,inactive,
CC(C)N(C(=O)SCC(Cl)=C(Cl)Cl)C(C)C,inactive,
C[Si](Cn1cncn1)(c1ccc(F)cc1)c1ccc(F)cc1,inactive,
CCC(=O)Nc1ccc(Cl)c(Cl)c1,inactive,
Cc1ccn2nc(S(=O)(=O)Nc3c(F)cccc3F)nc2n1,inactive,
CCc1cnc(C2=NC(C)(C(C)C)C(=O)N2)c(C(=O)O)c1 (stereo not given),inactive,
CCCSP(=O)(OCC)Oc1ccc(Br)cc1Cl (stereo not given),inactive,
CC(COc1ccc(Oc2ccccc2)cc1)Oc1ccccn1 (stereo not given),inactive,
CC(C)=CC1C(C(=O)OCN2C(=O)C3=C(CCCC3)C2=O)C1(C)C (stereo not given),inactive,
CC(C1CC1)C(O)(Cn1cncn1)c1ccc(Cl)cc1 (stereo not given),inactive,
C[N+]1(C)CCCCC1,inactive,
CCc1cccc(C)c1N(C(=O)CCl)C(C)COC (stereo not given),inactive,

SMILES,outcome,AC50
O=c1ccc(=O)[nH][nH]1,inactive,
COP(=O)(NC(C)=O)SC (stereo not given),inactive,
CCOP(=O)(NC(C)C)Oc1ccc(SC)c(C)c1 (stereo not given),,5.54 µM (active)
CNc1cnn(-c2cccc(C(F)(F)F)c2)c(=O)c1Cl,inactive,
CN1COCN(Cc2cnc(Cl)s2)C1=N[N+](=O)[O-],inactive,
COc1cccc(C(=O)NN(C(=O)c2cc(C)cc(C)c2)C(C)(C)C)c1C,inactive,
COP(=O)(OC)OC(Br)C(Cl)(Cl)Br (stereo not given),,36.6 µM (active)
CCCCOC(=O)[C@@H](C)Oc1ccc(Oc2ccc(C#N)cc2F)cc1,,0.811 µM (active)
Nc1nc(N)nc(NC2CC2)n1,inactive,
CCOP(=S)(Oc1cnc(C(C)(C)C)nc1)OC(C)C (stereo not given),inactive,
COP(=O)(OC)C(O)C(Cl)(Cl)Cl (stereo not given),,5.49 µM (active)
CCOP(=S)(OCC)Oc1cc(C)nc(C(C)C)n1,inactive,
CCOP(=O)(OCC)Oc1cc(C)nc(C(C)C)n1,inactive,
CNC(=O)ON=C(C)SC,inactive,
CN(C)[C@@H]1C(=O)C(C(N)=O)=C(O)[C@@]2(O)C(=O)C3=C(O)c4c(O)cccc4[C@@](C)(O)[C@H]3[C@H](O)[C@@H]12,inactive,
N#CSCSC#N,inactive,
COc1ccc(C(=CC(=O)N2CCOCC2)c2ccc(Cl)cc2)cc1OC,inactive,
CCOP(=S)(OCC)Oc1ccc([N+](=O)[O-])cc1,inactive,
COc1cc(OC)nc(Sc2cccc(Cl)c2C(=O)O)n1,inactive,
CN(C)C(=O)Nc1cccc(C(F)(F)F)c1,inactive,
